{
  "source": "PubChem BioAssay (NCATS)",
  "note": "Results filed as inconclusive are left out. A number with no mark means an inactive call. Calls follow the shape of the dose curve; as a rule, active = well fitted cell-killing curve with a large enough effect; inconclusive = small, poorly fitted or top-dose-only effect, or effect the other way; inactive = flat fitted curve, though single readings scatter. % is scaled to controls: 0 for no effect and ±100 for the full control effect.",
  "data": [
    {"test_system": "Tov112D", "assay": "Primary qHTS to identify gynecologic anti-cancer compounds using libraries of approved drugs and bioactive compounds (AID 1345084); also: nearly all actives have a fitted effect of over 55% in size", "details": "Gynecologic cancer cell panel viability, ATPlite luminescence, 48 h; series mostly up to 57.5 µM; activity change, negative = cytotoxicity: at the top concentration", "in_short": "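Cell viability after 48 h drug treatment, ATPlite luminescence readout; five doses.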", "values": [
      {"smiles": "CC(CC(C)O[C@@H]1O[C@H](CO)[C@@H](O)[C@H](O)[C@H]1O)OC(=O)/C=C/c1ccc(O)cc1", "note": "(stereo not given in full)", "activity change, negative = cytotoxicity": "-0.293% [at 25.3 µM]"},
      {"smiles": "C=C(C)[C@@H]1CC[C@]2(C(=O)O)CC[C@]3(C)[C@H](CCC4[C@@]5(C)CCC(=O)C(C)(C)C5C(O)C[C@]43C)C12", "note": "(stereo not given in full)", "activity change, negative = cytotoxicity": "-14.6% [at 25.3 µM]"},
      {"smiles": "O=C(O)/C=C/c1ccc2occc2c1O[C@@H]1O[C@H](CO)[C@@H](O)[C@H](O)[C@H]1O", "activity change, negative = cytotoxicity": "-1.31% [at 38.5 µM]"},
      {"smiles": "O=C(O)CC1(O)C(=O)Nc2ccccc21", "note": "(stereo not given)", "activity change, negative = cytotoxicity": "17.6%"},
      {"smiles": "CS(=O)(=O)c1ccccc1N1CCN(c2nc3c(c(=O)[nH]2)CSCC3)CC1", "activity change, negative = cytotoxicity": "14.2%"},
      {"smiles": "COC(=O)C1=CO[C@@H](O[C@@H]2O[C@H](CO)[C@@H](O)[C@H](O)[C@H]2O)[C@@H]2[C@@H](C)[C@@H](OC(=O)/C=C/c3ccccc3)[C@@H](O)[C@H]12", "activity change, negative = cytotoxicity": "3.24% [at 25.3 µM]"},
      {"smiles": "CC1C(=O)OCC2=CC[N+]3([O-])CCC(OC(=O)C(C)(O)C1(C)O)C23", "note": "(stereo not given)", "activity change, negative = cytotoxicity": "1.48% [at 38.5 µM]"},
      {"smiles": "C[C@@H](c1ccccc1)N(C(N)=NC#N)c1cccc2ncccc12", "activity change, negative = cytotoxicity": "-1.14%"},
      {"smiles": "COC(=O)C1=COC(O[C@@H]2O[C@H](COC(=O)/C=C/c3ccc(O)cc3)[C@@H](O)[C@H](O)[C@H]2O)C2C(CO)=CCC12", "note": "(stereo not given in full)", "activity change, negative = cytotoxicity": "1.12% [at 25.3 µM]"},
      {"smiles": "C=C1C(=O)O[C@@H]2CC(C)=C([C@@H](C)CCCOC(C)=O)[C@@H](O)[C@H]12", "activity change, negative = cytotoxicity": "-0.719% [at 38.5 µM]"},
      {"smiles": "COC(=O)C1=COC(O[C@@H]2O[C@H](CO)[C@@H](O)[C@H](O)[C@H]2O)C2C(C)C(=O)CC12", "note": "(stereo not given in full)", "activity change, negative = cytotoxicity": "5.41% [at 38.5 µM]"},
      {"smiles": "CC1(C)CC=C(C#Cc2ccccc2)c2cc(/C=C/c3ccc(C(=O)O)cc3)ccc21", "activity change, negative = cytotoxicity": "2.63%"},
      {"smiles": "CC12CC(O)C(O)C=C1c1cc(O)cc(O)c1C(=O)O2", "note": "(stereo not given)", "activity change, negative = cytotoxicity": "3.69%"},
      {"smiles": "CC(=O)OC(C)(C)/C=C/C(=O)[C@](C)(O)C1[C@H](O)C[C@@]2(C)[C@@H]3CC=C4[C@@H](C[C@H](O[C@@H]5O[C@H](CO)[C@@H](O)[C@H](O)[C@H]5O)C(=O)C4(C)C)[C@]3(C)C(=O)C[C@]12C", "note": "(stereo not given in full)", "activity change, negative = cytotoxicity": "11.9% [at 25.3 µM]"},
      {"smiles": "CN1CCN(C2=Nc3ccccc3Nc3ccc(O)cc32)CC1", "activity change, negative = cytotoxicity": "7.44%"},
      {"smiles": "CC(=O)OC/C(=C/C(=O)O)CC[C@@H]1C(CO)=CC[C@@H]2C(C)(C)CCC[C@@]12C", "activity change, negative = cytotoxicity": "8.24% [at 38.5 µM]"},
      {"smiles": "CC(=O)OC1C(CO)OC(O[C@H]2[C@H](OC(=O)[C@]34CCC(C)(C)C[C@H]3C3=CCC5[C@@]6(C)CC[C@H](O[C@@H]7O[C@H](C(=O)O)[C@@H](O)[C@H](O[C@@H]8OC[C@@H](O)[C@H](O)[C@H]8O)[C@H]7O[C@@H]7O[C@H](CO)[C@H](O)[C@H](O)[C@H]7O)[C@@](C)(C=O)C6CC[C@@]5(C)[C@]3(C)C[C@H]4O)O[C@H](C)[C@H](OC3OC(C)C(OC4OCC(O)C(O)C4O)C(O)C3O)[C@@H]2O)C(O)C1O", "note": "(stereo not given in full)", "activity change, negative = cytotoxicity": "5.09% [at 6.55 µM]"},
      {"smiles": "C/C(=C\\CO)CC/C=C(\\C)C(=O)O[C@@H]1O[C@H](CO)[C@@H](O)[C@H](O)[C@H]1O", "activity change, negative = cytotoxicity": "0.849% [at 38.5 µM]"},
      {"smiles": "COc1cc(C)c(C(=O)O[C@@H]2[C@H](O)[C@@H](CO)O[C@H]2n2ccc(=O)[nH]c2=O)c(OC)c1", "activity change, negative = cytotoxicity": "3.14% [at 25.3 µM]"},
      {"smiles": "COc1cc(/C=C/CO[C@@H]2O[C@H](CO)[C@@H](O)[C@H](O)[C@H]2O)cc(OC)c1O[C@@H]1O[C@H](CO)[C@@H](O)[C@H](O)[C@H]1O", "activity change, negative = cytotoxicity": "-1.03% [at 25.3 µM]"},
      {"smiles": "CC1=C2C(=O)C=C(CO)C2C2OC(=O)C(CS(=O)(=O)O)C2C(OC(=O)Cc2ccc(O)cc2)C1", "note": "(stereo not given)", "activity change, negative = cytotoxicity": "-7.3% [at 25.3 µM]"},
      {"smiles": "C[C@@H]1C[C@@H](O)[C@@]23CO[C@]2(CO)CCC[C@@H]3[C@@]12C[C@@H](c1ccoc1)OC2=O", "activity change, negative = cytotoxicity": "-2.63% [at 38.5 µM]"},
      {"smiles": "NC1Nc2ccccc2C1(N)CC1NC(=O)C(Cc2ccccc2)NC(=O)C(Cc2ccccc2)NC1=O", "note": "(stereo not given)", "activity change, negative = cytotoxicity": "-21.6% [at 25.3 µM]"},
      {"smiles": "CC(C/C=C/C(C)(C)O)C1CCC(C)(O)C(O)C1", "note": "(stereo not given)", "activity change, negative = cytotoxicity": "7.06%"},
      {"smiles": "CCC(C)/C=C(C)/C=C/C1=CC2=C(Cl)C(=O)C(C)(OC(C)=O)C(=O)C2=CN1C(CCCN=C(N)N)C(=O)O", "note": "(stereo not given)", "activity change, negative = cytotoxicity": "2.8% [at 25.3 µM]"},
      {"smiles": "COc1ccc(CCC(=O)O)c(O[C@@H]2O[C@H](CO)[C@@H](O)[C@H](O)[C@H]2O)c1", "activity change, negative = cytotoxicity": "-3.09% [at 38.5 µM]"},
      {"smiles": "C=C(C)[C@@H]1CC[C@]2(C(=O)O)CC[C@]3(C)C(CCC4[C@]5(C)C(CC[C@]43C)C(C)(C)[C@@H](O)[C@@H]5C(=O)O)C12", "note": "(stereo not given in full)", "activity change, negative = cytotoxicity": "6.13% [at 25.3 µM]"},
      {"smiles": "C/C(=C/CO)CC[C@H]1[C@]2(C)C[C@H](O)CC(C)(C)[C@H]2CC[C@]1(C)O", "activity change, negative = cytotoxicity": "8.05% [at 38.5 µM]"},
      {"smiles": "CCC(C)(C)C1CCc2c(sc(NC(=O)c3ccc(Br)cc3)c2C#N)C1", "note": "(stereo not given)", "activity change, negative = cytotoxicity": "3.9%"},
      {"smiles": "C[C@@H]1O[C@@H](O[C@H]2[C@@H]3C=CO[C@@H](O[C@@H]4O[C@H](CO)[C@@H](O)[C@H](O)[C@H]4O)[C@@H]3[C@@]3(CO)O[C@@H]23)[C@H](OC(=O)/C=C/c2ccc(O)cc2)[C@H](O)[C@H]1O", "activity change, negative = cytotoxicity": "-2.12% [at 25.3 µM]"}
    ]}
  ]
}
